{
  "source": "PubChem BioAssay AID1159580",
  "about": "(chemical genetic matrix, 2015)",
  "assay": "chemical genetic growth profiling, strain panel (AID 1159580);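 also: tested at 20 µM; growth read once vehicle control cultures reached saturation at 30 °C; 1 = growth at the plate median or of vehicle wells; lower values mean less growth of the strain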",
  "settings": "S. cerevisiae deletion strains, growth OD",
  "note": "“And” between values parts separate entries of the source, which are not always exact repeats. Equal entries are not always repeated. Screen size: about 5,500 compounds; about 2,000 (36%) were called active. Inconclusive results (about 18%) are left out. Rule as the data show it: active = normalized growth mostly below about 0.91 (no sharp cut-off); inconclusive = no clear call, values can overlap the other calls; inactive = mostly above about 0.92. The list shows a part of the results.",
  "data": [
    {"smiles": "O=C(O)P(=O)(O)O", "values": [
      {"measurement": "normalized growth", "setting": "locus YAL013W, strain DEP1, stronger effect = lower value", "value": "0.961 (inactive)"},
      {"measurement": "normalized growth", "setting": "locus YAL021C, strain ccr4, stronger effect = lower value", "value": "1.01 (inactive)"},
      {"measurement": "normalized growth", "setting": "locus YAL026C, strain drs2, stronger effect = lower value", "value": "0.979 (inactive)"},
      {"measurement": "normalized growth", "setting": "locus YAL030W, strain snc1, stronger effect = lower value", "value": "0.985 (inactive)"},
      {"measurement": "normalized growth", "setting": "locus YBL061C, strain skt5, stronger effect = lower value", "value": "0.984 (inactive)"},
      {"measurement": "normalized growth", "setting": "locus YBR009C, strain hhf1, stronger effect = lower value", "value": "1.01 (inactive)"},
      {"measurement": "normalized growth", "setting": "locus YBR021W, strain FUR4, stronger effect = lower value", "value": "0.994 (inactive)"},
      {"measurement": "normalized growth", "setting": "locus YBR023C, strain chs3, stronger effect = lower value", "value": "0.969 (inactive)"},
      {"measurement": "normalized growth", "setting": "locus YBR171W, strain sec66, stronger effect = lower value", "value": "0.994 (inactive)"},
      {"measurement": "normalized growth", "setting": "locus YBR229C, strain ROT2, stronger effect = lower value", "value": "0.996 (inactive)"},
      {"measurement": "normalized growth", "setting": "locus YBR231C, strain swc5, stronger effect = lower value", "value": "0.958 (inactive)"},
      {"measurement": "normalized growth", "setting": "locus YBR279W, strain paf1, stronger effect = lower value", "value": "0.981 (inactive)"},
      {"measurement": "normalized growth", "setting": "locus YCL011C, strain gbp2, stronger effect = lower value", "value": "0.982 (inactive)"},
      {"measurement": "normalized growth", "setting": "locus YCL016C, strain dcc1, stronger effect = lower value", "value": "0.998 (inactive)"},
      {"measurement": "normalized growth", "setting": "locus YCL029C, strain bik1, stronger effect = lower value", "value": "0.969 (inactive)"},
      {"measurement": "normalized growth", "setting": "locus YCL069W, strain vba3, stronger effect = lower value", "value": "1 (inactive)"},
      {"measurement": "normalized growth", "setting": "locus YCR088W, strain abp1, stronger effect = lower value", "value": "0.984 (inactive)"},
      {"measurement": "normalized growth", "setting": "locus YDL005C, strain med2, stronger effect = lower value", "value": "0.968 (inactive)"},
      {"measurement": "normalized growth", "setting": "locus YDL035C, strain GPR1, stronger effect = lower value", "value": "1 (inactive)"},
      {"measurement": "normalized growth", "setting": "locus YDL040C, strain nat1, stronger effect = lower value", "value": "0.984 (inactive)"},
      {"measurement": "normalized growth", "setting": "locus YDL074C, strain BRE1, stronger effect = lower value", "value": "0.892 (inactive)"},
      {"measurement": "normalized growth", "setting": "locus YDL101C, strain DUN1, stronger effect = lower value", "value": "0.964 (inactive)"},
      {"measurement": "normalized growth", "setting": "locus YDL134C, strain PPH21, stronger effect = lower value", "value": "1.01 (inactive)"},
      {"measurement": "normalized growth", "setting": "locus YDL185W, strain tfp1, stronger effect = lower value", "value": "0.932 (inactive)"},
      {"measurement": "normalized growth", "setting": "locus YDL192W, strain arf1, stronger effect = lower value", "value": "0.961 (inactive)"},
      {"measurement": "normalized growth", "setting": "locus YDR001C, strain nth1, stronger effect = lower value", "value": "0.976 (inactive)"},
      {"measurement": "normalized growth", "setting": "locus YDR069C, strain doa4, stronger effect = lower value", "value": "0.983 (inactive)"},
      {"measurement": "normalized growth", "setting": "locus YDR101C, strain arx1, stronger effect = lower value", "value": "0.983 (inactive)"},
      {"measurement": "normalized growth", "setting": "locus YDR137W, strain rgp1, stronger effect = lower value", "value": "0.984 (inactive)"},
      {"measurement": "normalized growth", "setting": "locus YDR150W, strain NUM1, stronger effect = lower value", "value": "0.986 (inactive)"},
      {"measurement": "normalized growth", "setting": "locus YDR159W, strain sac3, stronger effect = lower value", "value": "0.963 (inactive)"},
      {"measurement": "normalized growth", "setting": "locus YDR162C, strain NBP2, stronger effect = lower value", "value": "0.902 (inactive)"},
      {"measurement": "normalized growth", "setting": "locus YDR195W, strain ref2", "value": "0.955 (inactive)"},
      {"measurement": "normalized growth", "setting": "locus YDR297W, strain sur2, stronger effect = lower value", "value": "0.992 (inactive)"},
      {"measurement": "normalized growth", "setting": "locus YDR318W, strain mcm21, stronger effect = lower value", "value": "0.976 (inactive)"},
      {"measurement": "normalized growth", "setting": "locus YDR334W, strain swr1, stronger effect = lower value", "value": "0.988 (inactive)"},
      {"measurement": "normalized growth", "setting": "locus YDR335W, strain msn5, stronger effect = lower value", "value": "0.991 (inactive)"},
      {"measurement": "normalized growth", "setting": "locus YDR388W, stronger effect = lower value", "value": "0.967 (inactive)"},
      {"measurement": "normalized growth", "setting": "locus YDR392W, strain spt3, stronger effect = lower value", "value": "0.977 (inactive)"},
      {"measurement": "normalized growth", "setting": "locus YDR502C, strain sam2, stronger effect = lower value", "value": "0.957 (inactive)"},
      {"measurement": "normalized growth", "setting": "locus YEL003W, strain gim4, stronger effect = lower value", "value": "0.984 (inactive)"},
      {"measurement": "normalized growth", "setting": "locus YEL037C, strain rad23, stronger effect = lower value", "value": "0.99 (inactive)"},
      {"measurement": "normalized growth", "setting": "locus YEL061C, strain CIN8 (second series), stronger effect = lower value", "value": "0.975 (inactive)"},
      {"measurement": "normalized growth", "setting": "locus YEL061C, strain CIN8, stronger effect = lower value", "value": "0.984 (inactive)"},
      {"measurement": "normalized growth", "setting": "locus YER015W, strain faa2, stronger effect = lower value", "value": "0.984 (inactive)"},
      {"measurement": "normalized growth", "setting": "locus YER016W, strain bim1, stronger effect = lower value", "value": "0.983 (inactive)"},
      {"measurement": "normalized growth", "setting": "locus YER110C, stronger effect = lower value", "value": "0.936 (inactive)"},
      {"measurement": "normalized growth", "setting": "locus YER111C, strain swi4, stronger effect = lower value", "value": "0.98 (inactive)"},
      {"measurement": "normalized growth", "setting": "locus YER155C, strain BEM2 (second series), stronger effect = lower value", "value": "0.935 (inactive)"},
      {"measurement": "normalized growth", "setting": "locus YER155C, strain BEM2, stronger effect = lower value", "value": "0.983 (inactive)"},
      {"measurement": "normalized growth", "setting": "locus YER167W, strain BCK2, stronger effect = lower value", "value": "0.98 (inactive)"},
      {"measurement": "normalized growth", "setting": "locus YFR010W, strain ubp6, stronger effect = lower value", "value": "0.965 (inactive)"},
      {"measurement": "normalized growth", "setting": "locus YGL078C, strain dbp3, stronger effect = lower value", "value": "0.986 (inactive)"},
      {"measurement": "normalized growth", "setting": "locus YGL086W, strain mad1, stronger effect = lower value", "value": "0.965 (inactive)"},
      {"measurement": "normalized growth", "setting": "locus YGL167C, strain pmr1, stronger effect = lower value", "value": "0.984 (inactive)"},
      {"measurement": "normalized growth", "setting": "locus YGL173C, strain kem1, stronger effect = lower value", "value": "0.992 (inactive)"},
      {"measurement": "normalized growth", "setting": "locus YGL227W, strain vid30, stronger effect = lower value", "value": "0.982 (inactive)"},
      {"measurement": "normalized growth", "setting": "locus YGL240W, strain doc1, stronger effect = lower value", "value": "0.964 (inactive)"},
      {"measurement": "normalized growth", "setting": "locus YGL248W, strain PDE1, stronger effect = lower value", "value": "0.94 (inactive)"},
      {"measurement": "normalized growth", "setting": "locus YGL253W, strain hxk2, stronger effect = lower value", "value": "0.985 (inactive)"},
      {"measurement": "normalized growth", "setting": "locus YGR078C, strain PAC10, stronger effect = lower value", "value": "0.93 (inactive)"},
      {"measurement": "normalized growth", "setting": "locus YGR135W, strain pre9, stronger effect = lower value", "value": "0.945 (inactive)"},
      {"measurement": "normalized growth", "setting": "locus YGR229C, strain SMI1, stronger effect = lower value", "value": "0.886 (inactive)"},
      {"measurement": "normalized growth", "setting": "locus YGR252W, strain gcn5, stronger effect = lower value", "value": "0.911 (inactive)"},
      {"measurement": "normalized growth", "setting": "locus YHR013C, strain ard1, stronger effect = lower value", "value": "0.985 (inactive)"},
      {"measurement": "normalized growth", "setting": "locus YHR027C, strain rpn1, stronger effect = lower value", "value": "0.999 (inactive)"},
      {"measurement": "normalized growth", "setting": "locus YHR030C, strain SLT2, stronger effect = lower value", "value": "0.898 (active) and 1.05 (inactive)"},
      {"measurement": "normalized growth", "setting": "locus YHR079C, strain IRE1 (second series), stronger effect = lower value", "value": "0.963 (inactive)"},
      {"measurement": "normalized growth", "setting": "locus YHR079C, strain IRE1, stronger effect = lower value", "value": "1.05 (inactive)"},
      {"measurement": "normalized growth", "setting": "locus YHR094C, strain hxt1, stronger effect = lower value", "value": "0.982 (inactive)"},
      {"measurement": "normalized growth", "setting": "locus YHR129C, strain ARP1, stronger effect = lower value", "value": "0.973 (inactive)"},
      {"measurement": "normalized growth", "setting": "locus YHR142W, strain chs7, stronger effect = lower value", "value": "0.978 (inactive)"},
      {"measurement": "normalized growth", "setting": "locus YHR200W, strain rpn10, stronger effect = lower value", "value": "0.96 (inactive)"},
      {"measurement": "normalized growth", "setting": "locus YIL066C, strain RNR3, stronger effect = lower value", "value": "0.999 (inactive)"},
      {"measurement": "normalized growth", "setting": "locus YIL073C, strain SPO22, stronger effect = lower value", "value": "0.868 (inactive)"},
      {"measurement": "normalized growth", "setting": "locus YIL125W, strain kgd1, stronger effect = lower value", "value": "0.979 (inactive)"},
      {"measurement": "normalized growth", "setting": "locus YIR030C, strain dcg1, stronger effect = lower value", "value": "0.959 (inactive)"},
      {"measurement": "normalized growth", "setting": "locus YJL092W, strain hpr5, stronger effect = lower value", "value": "0.982 (inactive)"},
      {"measurement": "normalized growth", "setting": "locus YJL095W, strain BCK1 (second series), stronger effect = lower value", "value": "0.993 (inactive)"},
      {"measurement": "normalized growth", "setting": "locus YJL095W, strain BCK1, stronger effect = lower value", "value": "0.738 (active) and 1.03 (inactive)"},
      {"measurement": "normalized growth", "setting": "locus YJL115W, strain asf1, stronger effect = lower value", "value": "0.986 (inactive)"},
      {"measurement": "normalized growth", "setting": "locus YJL129C, strain trk1, stronger effect = lower value", "value": "0.984 (inactive)"},
      {"measurement": "normalized growth", "setting": "locus YJL134W, strain LCB3, stronger effect = lower value", "value": "0.985 (inactive)"},
      {"measurement": "normalized growth", "setting": "locus YJL154C, strain vps35, stronger effect = lower value", "value": "0.977 (inactive)"},
      {"measurement": "normalized growth", "setting": "locus YJL164C, strain tpk1, stronger effect = lower value", "value": "1 (inactive)"},
      {"measurement": "normalized growth", "setting": "locus YJL166W, strain qcr8, stronger effect = lower value", "value": "0.978 (inactive)"},
      {"measurement": "normalized growth", "setting": "locus YJL168C, strain set2, stronger effect = lower value", "value": "0.97 (inactive)"},
      {"measurement": "normalized growth", "setting": "locus YJL187C, strain SWE1 (second series), stronger effect = lower value", "value": "0.942 (inactive)"},
      {"measurement": "normalized growth", "setting": "locus YJL187C, strain SWE1, stronger effect = lower value", "value": "0.965 (inactive)"},
      {"measurement": "normalized growth", "setting": "locus YJR043C, strain POL32, stronger effect = lower value", "value": "0.972 (inactive)"}
    ]}
  ]
}
